Shiga inhibitor – Shiga toxin inhibition; hit rate 9.2% among 290,000; Vero cells, Shiga toxin protein synthesis inhibition reporter; inhibition, % at 38.7 µM; AID 2315; in the data active = inhibition mostly above about 28%, no sharp cut-off; inactive = mostly below about 43%
HCMV antiviral – inhibitors of human cytomegalovirus; HFF cells, HCMV-luciferase reporter, 72 h; hits give low values; activity change, negative = inhibition, % at 57.5 µM; hit rate 4.5% among 410,000; AID 1259415; in the data active = activity change below about -60%; inconclusive = no clear call, values can overlap the other calls; inactive = above about -39%
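Cell-based, HFFs, 1000 cells/well, 16 h 37C; cpds in DMSO + HCMV-luc, MOI 1 PFU/cell; 72 h 37C; OneGlo luminescence after 5 min RT; norm. to buffer vs Salinomycin 10uM.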
Cycloheximide cs – counter-screen hit for Shiga toxin inhibitors, cycloheximide | max response, % | AID 2314 | hit rate 12% among 300,000 | cell reporter, cycloheximide protein synthesis inhibition counterscreen; in the data active = max response mostly above about 13%, no sharp cut-off; inactive = mostly below about 14%; note: read at 38.3 µM for the half of the compounds with a filed dose
HCV inh – inhibitors of hepatitis C virus infection; Huh7.5.1 HCVcc-Cre infection, luciferase reporter, 44 h; Potency, µM (highest dose often 41.8 µM), most hits filed as inhibitors; hit rate 3.4% among 340,000; AID 651820
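HCVcc-Cre virus at an moi near 0.5 was added right after compound to cells cultured 4 h from seeding (1,000 cells/well). Luciferase activity was determined 44 h later, 15 min after substrate addition at RT.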
Pf growth 48h – P. falciparum growth inhibition at 48 hours (one generation); P. falciparum luciferase growth in erythrocytes, 48 h; Potency, µM (highest dose often 28.7 µM), usual class: inhibitors; hit rate 5.9% among 310,000
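Luciferase-expressing P. falciparum in infected erythrocytes (2% hematocrit, 0.1% parasitemia final) in RPMI 1640/0.5% Albumax were exposed to compound for 48 hours at 37 C, 5% CO2; growth read as luminescence.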
Pf growth 96h – P. falciparum growth inhibition at 96 hours. P. falciparum luciferase reporter growth, 96 h. Potency, µM (series often up to 28.7 µM), usual class: inhibitors. hit rate 6.9% among 320,000
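Parasite growth measured via integrated firefly luciferase reporter in P. falciparum. Infected erythrocytes at 2% hematocrit, 0.05% parasitemia final were treated 96 hours at 37 C under 5% CO2, and luminescence was read.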
A number is an active result; 0 = inactive; ? = inconclusive; - = no result shown. An excerpt weighted towards active compounds, which were near 21% of everything screened. Unless noted, calls come from the whole dose curve; as a rule, active = well fitted inhibition curve with a large enough effect; inconclusive = small, poorly fitted or top-dose-only effect, or another doubt; inactive = no such curve, though single readings can be large or run the other way.

SMILES	Shiga inhibitor	HCMV antiviral	Cycloheximide cs	HCV inh	Pf growth 48h	Pf growth 96h
Cc1ccc(N2C(=O)Cc3ccccc3C2=O)cc1	0	0	0	0	0	0
Fc1ccccc1N1CCN(c2ncc3c(n2)CCN(Cc2cc(Br)cs2)C3)CC1	-	0	-	-	-	-
COc1cc2c(cc1OC)C(c1ccccc1Cl)N(C)CC2 (centres undefined)	-	0	0	0	0	?
O=C(c1ccc(Br)cc1)N1CCC(C(=O)N2CCN(c3ccccc3)CC2)CC1	0	0	0	?	?	?
CCOC(=O)c1c(C=O)c2ccccc2n1CC	0	0	0	?	0	?
CCCc1ccc(OCC(=O)Nc2cc(S(=O)(=O)CC)ccc2O)cc1	0	0	0	0	0	12µM
CCOc1ccc(NC(=O)CCc2c(C)noc2C)cc1OC	-	0	-	0	0	0
CC1(C)CC(N=Cc2c(O)n(Cc3ccc4c(c3)OCO4)c(=O)c3ccccc23)CC(C)(C)N1	0	0	0	11.2µM	8.28µM	10.4µM
O=C(CN(C(=O)c1csnn1)c1cccc2ccccc12)NCc1ccccc1	0	0	0	0	?	0
COc1cc(-c2cc(N3C(=O)Nc4ccccc4N3O)n[nH]2)cc(OC)c1OC	0	0	0	0	0	0
CC1CCN(CCNC(=O)C2CCCN(c3ncnc4c3nc3n4CCCCC3)C2)CC1 (centres undefined)	0	0	0	0	0	2.9µM
CC(C)(C)C1CCC(=NNc2nc3ccccc3[nH]2)CC1 (centres undefined)	68	0	37	0	?	?
O=C(CS(=O)(=O)c1cn(Cc2ccc(Cl)cc2)c2ccccc12)N1CCCC1	0	0	0	0	-	8.28µM
CCc1cc(-c2cnnn2Cc2ccccc2)ccc1-c1cn(CC(C)C)nn1	-	0	-	-	-	-
O=C(O)CN1C(=O)/C(=C\c2cc(Br)ccc2OCc2ccccc2F)SC1=S	0	0	0	0	0	?
Cc1cc(C)c(S(=O)(=O)Nc2cccc(S(=O)(=O)NC3=NCCC3)c2)c(C)c1	0	0	0	0	0	0
CCS(=O)(=O)c1nc(S(=O)(=O)c2ccc(Cl)cc2)c(NCCOC)s1	0	?	0	0	?	0
Cc1cccc(OCC(=O)Nc2cc(C)ccc2O)c1	30	0	21	?	12µM	?
c1ccc2c(N3CCCCC3)nc(N3CCCCC3)nc2c1	0	0	0	0	0	-
Cc1cc(NC(=O)CS(=O)(=O)c2cn(Cc3ccc(F)cc3)c3ccccc23)no1	0	0	0	?	-	13.1µM
COc1ccccc1Cc1nc(-c2ccncc2)no1	0	?	20.2	?	0	0
COc1cccc(CNC(=O)c2cc3c(=O)n(Cc4cccnc4)ccc3nc2C)c1	-	0	-	-	-	-
COc1cc(/C=C/c2ccc3cccc(O)c3n2)cc(OC)c1OC	63	-94	33	?	?	0
COc1ccc(C(NC(C)=O)c2cc(Cl)c3cccnc3c2O)cc1 (centres undefined)	-	-99	0	10µM	?	?
CC(C)c1ccc(CNc2ccc3c(c2)ncn3C)cc1	103.7	0	59.9	?	0	0
SMILES	Shiga inhibitor	HCMV antiviral	Cycloheximide cs	HCV inh	Pf growth 48h	Pf growth 96h
Cc1cc(N=Cc2c(O)n(-c3cccc(Cl)c3)c(=O)c3ccccc23)no1	0	-60	0	0	0	0
CCn1c(SCC(=O)Nc2cc(C)on2)nc2c(c1=O)SC(C)C2 (centres undefined)	0	0	0	0	?	-
COc1ccc(C2=C(C(C)=O)Sc3nnc(-c4ccc(Cl)cc4)n3N2C(C)=O)cc1OC	-	0	-	-	-	-
CC(=O)N1CCOc2ccc(S(=O)(=O)NCc3ccc(F)cc3)cc21	0	0	0	0	0	0
Cc1ccc2oc3nc(C)c(C(=O)O)cc3c(=O)c2c1	0	0	41	0	0	0
Clc1ccc(-c2nnc(N3CCCC3)nn2)cc1	145	0	34	0	0.37µM	0.59µM
O=C(Nc1cccs1)Nc1ccc(Br)cc1F	194.2	0	67.0	?	?	11.7µM
CCOc1ccc(C(=O)CSc2nnc3ccccn23)cc1	58	0	34	0	-	0
CN1/C(=C\C(=O)c2cccs2)Sc2ccccc21	90	0	39	?	0	0
NC(Cc1ccc(Cl)cc1)c1csc(NC(=O)Nc2ccccc2-c2ccccc2)n1 (centres undefined)	-	0	-	-	-	-
